Laboratory results as given in PubChem BioAssay AID1159580 (chemical genetic matrix, 2015).
The whole screen tested about 5,500 compounds, of which about 2,000 (36%) were called active. Not shown: some 18% with an inconclusive outcome. Rule as the data show it: active = normalized growth mostly below about 0.91 (no sharp cut-off); inconclusive = no clear call, values can overlap the other calls; inactive = mostly above about 0.92. The list shows a part of the results.

Experiment: chemical genetic growth profiling, strain panel (AID 1159580);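 also: tested at 20 µM; growth read once vehicle control cultures reached saturation at 30 °C; 1 = growth at the plate median or of vehicle wells; lower values mean less growth of the strain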
Conditions: growth OD
[1] = S. cerevisiae deletion strains, locus YHR030C, strain SLT2, active compounds read low
[2] = S. cerevisiae deletion strains, locus YHR079C, strain IRE1, active compounds read low
[3] = S. cerevisiae deletion strains, locus YJL095W, strain BCK1, active compounds read low
[4] = S. cerevisiae deletion strains, locus YJR066W, strain TOR1, active compounds read low
[5] = S. cerevisiae deletion strains, locus YLR113W, strain HOG1, active compounds read low
[6] = S. cerevisiae deletion strains, locus YNL183C, strain NPR1, active compounds read low
[7] = S. cerevisiae deletion strains, locus YOR231W, strain MKK1, active compounds read low
[8] = S. cerevisiae deletion strains, locus YPL256C, strain CLN2, active compounds read low
[9] = S. cerevisiae deletion strains, locus YAL013W, strain DEP1, active compounds read low
[10] = S. cerevisiae deletion strains, locus YDR150W, strain NUM1, active compounds read low
[11] = S. cerevisiae deletion strains, locus YGR078C, strain PAC10, active compounds read low
[12] = S. cerevisiae deletion strains, locus YJR075W, strain HOC1, active compounds read low
[13] = S. cerevisiae deletion strains, locus YMR263W, strain SAP30, active compounds read low
[14] = S. cerevisiae deletion strains, locus YMR307W, strain GAS1, active compounds read low
[15] = S. cerevisiae deletion strains, locus YPL055C, strain LGE1, active compounds read low

Measured: normalized growth

Clc1ccc2c(c1)CCc1cccnc1C2=C1CCNCC1
inactive: [1] 0.968 | [2] 0.986 | [3] 1.04 | [4] 0.932 | [5] 1.03 | [6] 0.965 | [7] 0.992 | [8] 0.972

O=C1CCCCC/C=C/CCCCCCCCO1
inactive: [9] 0.986 | S. cerevisiae deletion strains, locus YBR021W, strain FUR4, active compounds read low 1.01 | S. cerevisiae deletion strains, locus YBR229C, strain ROT2, active compounds read low 1 | S. cerevisiae deletion strains, locus YCL029C, strain bik1, active compounds read low 1 | S. cerevisiae deletion strains, locus YDL035C, strain GPR1, active compounds read low 0.988 | S. cerevisiae deletion strains, locus YDL074C, strain BRE1, active compounds read low 0.949 | S. cerevisiae deletion strains, locus YDL101C, strain DUN1, active compounds read low 0.994 | S. cerevisiae deletion strains, locus YDL134C, strain PPH21, active compounds read low 0.999 | S. cerevisiae deletion strains, locus YDL185W, strain tfp1, active compounds read low 0.999 | S. cerevisiae deletion strains, locus YDL192W, strain arf1, active compounds read low 0.997 | S. cerevisiae deletion strains, locus YDR101C, strain arx1, active compounds read low 0.979 | [10] 1.01 | S. cerevisiae deletion strains, locus YDR162C, strain NBP2, active compounds read low 1 | S. cerevisiae deletion strains, locus YDR318W, strain mcm21, active compounds read low 0.985 | S. cerevisiae deletion strains, locus YDR388W, active compounds read low 0.99 | S. cerevisiae deletion strains, locus YDR502C, strain sam2, active compounds read low 0.969 | S. cerevisiae deletion strains, locus YEL061C, strain CIN8, active compounds read low 0.999 | S. cerevisiae deletion strains, locus YER110C, active compounds read low 0.992 | S. cerevisiae deletion strains, locus YER155C, strain BEM2, active compounds read low 1 | S. cerevisiae deletion strains, locus YER167W, strain BCK2, active compounds read low 0.974 | S. cerevisiae deletion strains, locus YGL078C, strain dbp3, active compounds read low 1 | S. cerevisiae deletion strains, locus YGL086W, strain mad1, active compounds read low 0.988 | S. cerevisiae deletion strains, locus YGL248W, strain PDE1, active compounds read low 1 | [11] 0.946 | S. cerevisiae deletion strains, locus YGR135W, strain pre9, active compounds read low 0.956 | S. cerevisiae deletion strains, locus YGR229C, strain SMI1, active compounds read low 0.893 | S. cerevisiae deletion strains, locus YGR252W, strain gcn5, active compounds read low 0.999 | [1] 0.999 | S. cerevisiae deletion strains, locus YHR079C, strain IRE1 (second series), active compounds read low 0.995 | S. cerevisiae deletion strains, locus YHR094C, strain hxt1, active compounds read low 0.997 | S. cerevisiae deletion strains, locus YHR129C, strain ARP1, active compounds read low 0.988 | S. cerevisiae deletion strains, locus YHR200W, strain rpn10, active compounds read low 1 | S. cerevisiae deletion strains, locus YIL066C, strain RNR3, active compounds read low 0.985 | S. cerevisiae deletion strains, locus YIL073C, strain SPO22, active compounds read low 1.01 | S. cerevisiae deletion strains, locus YIL125W, strain kgd1, active compounds read low 0.985 | S. cerevisiae deletion strains, locus YIR030C, strain dcg1, active compounds read low 1 | [3] 0.924 | S. cerevisiae deletion strains, locus YJL134W, strain LCB3, active compounds read low 1 | S. cerevisiae deletion strains, locus YJL168C, strain set2, active compounds read low 0.988 | S. cerevisiae deletion strains, locus YJL187C, strain SWE1 (second series), active compounds read low 1 | S. cerevisiae deletion strains, locus YJR043C, strain POL32, active compounds read low 0.953 | [12] 0.944 | S. cerevisiae deletion strains, locus YKL009W, strain mrt4, active compounds read low 1.01 | S. cerevisiae deletion strains, locus YKL068W, active compounds read low 1 | S. cerevisiae deletion strains, locus YKL085W, strain MDH1 (second series), active compounds read low 1.01 | S. cerevisiae deletion strains, locus YKL085W, strain MDH1, active compounds read low 1.01 | S. cerevisiae deletion strains, locus YKL190W, strain CNB1, active compounds read low 1 | S. cerevisiae deletion strains, locus YKR001C, strain vps1, active compounds read low 0.948 | S. cerevisiae deletion strains, locus YLR039C, strain RIC1, active compounds read low 0.869 | S. cerevisiae deletion strains, locus YLR058C, strain SHM2, active compounds read low 1 | S. cerevisiae deletion strains, locus YLR102C, strain apc9, active compounds read low 0.997 | S. cerevisiae deletion strains, locus YLR262C, strain YPT6, active compounds read low 0.859 | S. cerevisiae deletion strains, locus YLR268W, strain sec22, active compounds read low 0.975 | S. cerevisiae deletion strains, locus YLR330W, strain CHS5, active compounds read low 1.01 | S. cerevisiae deletion strains, locus YLR342W, strain FKS1 (second series), active compounds read low 0.968 | S. cerevisiae deletion strains, locus YLR371W, strain rom2, active compounds read low 0.999 | S. cerevisiae deletion strains, locus YLR418C, strain cdc73, active compounds read low 0.848 | S. cerevisiae deletion strains, locus YML016C, strain PPZ1, active compounds read low 1.01 | S. cerevisiae deletion strains, locus YML032C, strain rad52, active compounds read low 0.983 | S. cerevisiae deletion strains, locus YML124C, strain tub3, active compounds read low 0.995 | S. cerevisiae deletion strains, locus YMR078C, strain ctf18, active compounds read low 0.99 | S. cerevisiae deletion strains, locus YMR223W, strain ubp8, active compounds read low 0.973 | [13] 0.97 | [14] 0.898 | S. cerevisiae deletion strains, locus YNL067W, strain RPL9B, active compounds read low 1.01 | S. cerevisiae deletion strains, locus YNL128W, strain TEP1, active compounds read low 0.978 | S. cerevisiae deletion strains, locus YNL153C, strain GIM3, active compounds read low 0.972 | S. cerevisiae deletion strains, locus YNL233W, strain BNI4, active compounds read low 0.943 | S. cerevisiae deletion strains, locus YNL250W, strain rad50, active compounds read low 0.99 | S. cerevisiae deletion strains, locus YNL271C, strain bni1, active compounds read low 0.991 | S. cerevisiae deletion strains, locus YNL298W, strain CLA4, active compounds read low 0.993 | S. cerevisiae deletion strains, locus YNL307C, strain MCK1, active compounds read low 0.958 | S. cerevisiae deletion strains, locus YNL322C, strain KRE1, active compounds read low 1 | S. cerevisiae deletion strains, locus YNR052C, strain pop2, active compounds read low 1.01 | S. cerevisiae deletion strains, locus YOL006C, strain TOP1, active compounds read low 0.936 | S. cerevisiae deletion strains, locus YOL012C, strain htz1 0.561 | S. cerevisiae deletion strains, locus YOL147C, strain pex11, active compounds read low 1.01 | S. cerevisiae deletion strains, locus YOR061W, strain CKA2, active compounds read low 1.01 | S. cerevisiae deletion strains, locus YOR069W, strain VPS5, active compounds read low 1 | S. cerevisiae deletion strains, locus YOR136W, strain idh2, active compounds read low 0.992 | S. cerevisiae deletion strains, locus YOR144C, strain elg1, active compounds read low 1 | S. cerevisiae deletion strains, locus YOR184W, strain ser1, active compounds read low 0.955 | S. cerevisiae deletion strains, locus YOR316C, strain cot1, active compounds read low 0.999 | [15] 0.996 | S. cerevisiae deletion strains, locus YPL241C, strain CIN2, active compounds read low 1.01 | S. cerevisiae deletion strains, locus YPR119W, strain clb2, active compounds read low 0.994 | S. cerevisiae deletion strains, locus YPR141C, strain kar3, active compounds read low 0.991 | S. cerevisiae deletion strains, locus YPR163C, strain tif3, active compounds read low 1.01 | S. cerevisiae deletion strains, locus YPR167C, strain met16, active compounds read low 1 | S. cerevisiae deletion strains, strain wtn01, active compounds read low 0.96 | S. cerevisiae strains, strain wild type, active compounds read low 0.97

COC(=O)[C@@H]1C[C@H](OC(C)=O)C(=O)[C@H]2[C@@]1(C)CC[C@H]1C(=O)O[C@H](c3ccoc3)C[C@]21C
inactive: [1] 1 | [2] 0.994 | [3] 1 | [4] 0.936 | [5] 1.03 | [6] 0.957 | [7] 0.985 | [8] 1.01

NC(N)=NCCSSCCN=C(N)N
inactive: [9] 0.949 | S. cerevisiae deletion strains, locus YAL040C, strain CLN3, active compounds read low 0.948 | S. cerevisiae deletion strains, locus YCL061C, strain MRC1 (second series), active compounds read low 0.979 | [10] 0.988 | S. cerevisiae deletion strains, locus YDR363W, strain ESC2, active compounds read low 0.941 | S. cerevisiae deletion strains, locus YER002W, strain NOP16, active compounds read low 0.992 | [11] 0.973 | [12] 0.967 | [13] 0.981 | [14] 0.977 | S. cerevisiae deletion strains, locus YNL175C, strain NOP13, active compounds read low 0.981 | S. cerevisiae deletion strains, locus YNL197C, strain WHI3, active compounds read low 0.972 | S. cerevisiae deletion strains, locus YNL224C, strain SQS1, active compounds read low 1.01 | S. cerevisiae deletion strains, locus YOR083W, strain WHI5 (second series), active compounds read low 0.963 | [15] 0.983
